Assay results taken from PubChem BioAssay AID1159580 (chemical genetic matrix, 2015).
Several values for one entry are separate records, joined by “and”; a condition that tells them apart may be missing. Equal values may be shown once. Hit rate of the full screen: of about 5,500 compounds, about 2,000 (36%) were called active. Inconclusive results (about 18%) are left out. Cut-off read from the data, not from the text of the source: active = normalized growth mostly below about 0.91 (no sharp cut-off); inconclusive = no clear call, values can overlap the other calls; inactive = mostly above about 0.92. The list shows a part of the results.

Assay: chemical genetic growth profiling, strain panel (AID 1159580);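 note: tested at 20 µM; growth read once vehicle control cultures reached saturation at 30 °C; 1 = growth at the plate median or of vehicle wells; lower values mean less growth of the strain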
Conditions: growth OD

Measured: normalized growth

C[C@]12[C@H](O)CC3C(CC[C@@H]4C[C@@H](O)CC[C@]34C)[C@@]1(O)CC[C@@H]2C1=CC(=O)OC1 (stereo partly drawn)
inactive: S. cerevisiae deletion strains, locus YBR021W, strain FUR4, stronger effect = lower value 1.05 | S. cerevisiae deletion strains, locus YBR229C, strain ROT2, stronger effect = lower value 1.01 | S. cerevisiae deletion strains, locus YCL029C, strain bik1, stronger effect = lower value 0.992 | S. cerevisiae deletion strains, locus YDL035C, strain GPR1, stronger effect = lower value 1.07 | S. cerevisiae deletion strains, locus YDL074C, strain BRE1, stronger effect = lower value 1.07 | S. cerevisiae deletion strains, locus YDL101C, strain DUN1, stronger effect = lower value 1.01 | S. cerevisiae deletion strains, locus YDL134C, strain PPH21, stronger effect = lower value 0.997 | S. cerevisiae deletion strains, locus YDL185W, strain tfp1, stronger effect = lower value 0.987 | S. cerevisiae deletion strains, locus YDL192W, strain arf1, stronger effect = lower value 1 | S. cerevisiae deletion strains, locus YDR101C, strain arx1, stronger effect = lower value 1.01 | S. cerevisiae deletion strains, locus YDR162C, strain NBP2, stronger effect = lower value 1.01 | S. cerevisiae deletion strains, locus YDR318W, strain mcm21, stronger effect = lower value 0.999 | S. cerevisiae deletion strains, locus YDR388W, stronger effect = lower value 0.976 | S. cerevisiae deletion strains, locus YDR502C, strain sam2, stronger effect = lower value 0.971 | S. cerevisiae deletion strains, locus YER110C, stronger effect = lower value 0.974 | S. cerevisiae deletion strains, locus YER155C, strain BEM2, stronger effect = lower value 0.998 | S. cerevisiae deletion strains, locus YER167W, strain BCK2, stronger effect = lower value 1.02 | S. cerevisiae deletion strains, locus YGL078C, strain dbp3, stronger effect = lower value 0.979 | S. cerevisiae deletion strains, locus YGL086W, strain mad1, stronger effect = lower value 0.983 | S. cerevisiae deletion strains, locus YGL248W, strain PDE1, stronger effect = lower value 1.01 | S. cerevisiae deletion strains, locus YGR078C, strain PAC10, stronger effect = lower value 1.01 | S. cerevisiae deletion strains, locus YGR135W, strain pre9, stronger effect = lower value 0.941 | S. cerevisiae deletion strains, locus YGR252W, strain gcn5, stronger effect = lower value 0.923 | S. cerevisiae deletion strains, locus YHR030C, strain SLT2, stronger effect = lower value 1.01 and 1 | S. cerevisiae deletion strains, locus YHR079C, strain IRE1 (second series), stronger effect = lower value 0.98 | S. cerevisiae deletion strains, locus YHR079C, strain IRE1, stronger effect = lower value 0.993 | S. cerevisiae deletion strains, locus YHR094C, strain hxt1, stronger effect = lower value 0.976 | S. cerevisiae deletion strains, locus YHR129C, strain ARP1, stronger effect = lower value 1.01 | S. cerevisiae deletion strains, locus YHR200W, strain rpn10, stronger effect = lower value 0.968 | S. cerevisiae deletion strains, locus YIL066C, strain RNR3, stronger effect = lower value 1.04 | S. cerevisiae deletion strains, locus YIL073C, strain SPO22, stronger effect = lower value 1 | S. cerevisiae deletion strains, locus YIL125W, strain kgd1, stronger effect = lower value 0.984 | S. cerevisiae deletion strains, locus YIR030C, strain dcg1, stronger effect = lower value 0.986 | S. cerevisiae deletion strains, locus YJL095W, strain BCK1, stronger effect = lower value 0.999 and 0.994 | S. cerevisiae deletion strains, locus YJL134W, strain LCB3, stronger effect = lower value 1.01 | S. cerevisiae deletion strains, locus YJL168C, strain set2, stronger effect = lower value 0.994 | S. cerevisiae deletion strains, locus YJL187C, strain SWE1 (second series), stronger effect = lower value 1.01 | S. cerevisiae deletion strains, locus YJR066W, strain TOR1, stronger effect = lower value 0.903 | S. cerevisiae deletion strains, locus YKL009W, strain mrt4, stronger effect = lower value 1.02 | S. cerevisiae deletion strains, locus YKL068W, stronger effect = lower value 0.994 | S. cerevisiae deletion strains, locus YKL085W, strain MDH1 (second series), stronger effect = lower value 0.975 | S. cerevisiae deletion strains, locus YKL085W, strain MDH1, stronger effect = lower value 0.975 | S. cerevisiae deletion strains, locus YKR001C, strain vps1, stronger effect = lower value 1.01 | S. cerevisiae deletion strains, locus YLR039C, strain RIC1, stronger effect = lower value 1.05 | S. cerevisiae deletion strains, locus YLR058C, strain SHM2, stronger effect = lower value 1.02 | S. cerevisiae deletion strains, locus YLR102C, strain apc9, stronger effect = lower value 0.982 | S. cerevisiae deletion strains, locus YLR113W, strain HOG1, stronger effect = lower value 1.03 | S. cerevisiae deletion strains, locus YLR262C, strain YPT6, stronger effect = lower value 1.09 | S. cerevisiae deletion strains, locus YLR268W, strain sec22, stronger effect = lower value 1.01 | S. cerevisiae deletion strains, locus YLR342W, strain FKS1 (second series), stronger effect = lower value 1.05 | S. cerevisiae deletion strains, locus YLR371W, strain rom2, stronger effect = lower value 0.996 | S. cerevisiae deletion strains, locus YLR418C, strain cdc73, stronger effect = lower value 0.955 | S. cerevisiae deletion strains, locus YML016C, strain PPZ1, stronger effect = lower value 1.02 | S. cerevisiae deletion strains, locus YML032C, strain rad52, stronger effect = lower value 0.998 | S. cerevisiae deletion strains, locus YML124C, strain tub3, stronger effect = lower value 0.986 | S. cerevisiae deletion strains, locus YMR078C, strain ctf18, stronger effect = lower value 0.979 | S. cerevisiae deletion strains, locus YMR223W, strain ubp8, stronger effect = lower value 0.974 | S. cerevisiae deletion strains, locus YMR307W, strain GAS1, stronger effect = lower value 1.13 | S. cerevisiae deletion strains, locus YNL067W, strain RPL9B, stronger effect = lower value 0.99 | S. cerevisiae deletion strains, locus YNL153C, strain GIM3, stronger effect = lower value 1 | S. cerevisiae deletion strains, locus YNL183C, strain NPR1, stronger effect = lower value 0.924 | S. cerevisiae deletion strains, locus YNL233W, strain BNI4, stronger effect = lower value 1 | S. cerevisiae deletion strains, locus YNL250W, strain rad50, stronger effect = lower value 0.974 | S. cerevisiae deletion strains, locus YNL271C, strain bni1, stronger effect = lower value 0.991 | S. cerevisiae deletion strains, locus YNL298W, strain CLA4, stronger effect = lower value 1.01 | S. cerevisiae deletion strains, locus YNL307C, strain MCK1, stronger effect = lower value 0.977 | S. cerevisiae deletion strains, locus YNR052C, strain pop2, stronger effect = lower value 0.965 | S. cerevisiae deletion strains, locus YOL012C, strain htz1 0.887 | S. cerevisiae deletion strains, locus YOL147C, strain pex11, stronger effect = lower value 0.99 | S. cerevisiae deletion strains, locus YOR061W, strain CKA2, stronger effect = lower value 1.04 | S. cerevisiae deletion strains, locus YOR069W, strain VPS5, stronger effect = lower value 1.01 | S. cerevisiae deletion strains, locus YOR136W, strain idh2, stronger effect = lower value 0.952 | S. cerevisiae deletion strains, locus YOR144C, strain elg1, stronger effect = lower value 0.987 | S. cerevisiae deletion strains, locus YOR184W, strain ser1, stronger effect = lower value 1.03 | S. cerevisiae deletion strains, locus YOR231W, strain MKK1, stronger effect = lower value 1 | S. cerevisiae deletion strains, locus YOR316C, strain cot1, stronger effect = lower value 0.982 | S. cerevisiae deletion strains, locus YPL256C, strain CLN2, stronger effect = lower value 0.982 | S. cerevisiae deletion strains, locus YPR119W, strain clb2, stronger effect = lower value 0.985 | S. cerevisiae deletion strains, locus YPR141C, strain kar3, stronger effect = lower value 0.983 | S. cerevisiae deletion strains, locus YPR163C, strain tif3, stronger effect = lower value 0.988 | S. cerevisiae deletion strains, locus YPR167C, strain met16, stronger effect = lower value 0.984 | S. cerevisiae deletion strains, strain wtn01, stronger effect = lower value 0.998 | S. cerevisiae strains, strain wild type, stronger effect = lower value 1.03
